RmlC RmlD mix = inhibitors of RmlC and RmlD coupled enzymes; inhibition, % at 5.5 µM; RmlC/RmlD coupled enzyme inhibition, 384-well mixture HTS; 110,000 tested, 0.39% active; in the data active means inhibition above about 30%, passing the limit was not always enough
RT RNaseH block = blocks HIV-1 RNase H cleavage of RNA/DNA duplex | RT-RNase H RNA/DNA duplex cleavage, fluorescence | inhibition, % at 10 µM | 65,000 tested, 1.9% active | AID 565; in the data active means inhibition above about 50%
Hits are given with their value; n = inactive; u = inconclusive; x = not tested or not shown. The full list was thinned out, with hits kept by preference.

SMILES	RmlC RmlD mix	RT RNaseH block
COC(=O)C(N)Cc1ccc(O)c(O)c1 (stereo not given)	n	x
Cc1nc(Nc2cccc(C(F)(F)F)c2)nc2c1C(=O)CC(C)C2 (stereo not given)	n	51
CCCn1c(=O)c(C(=O)Nc2nnc(C)s2)c(O)c2ccccc21	x	n
Cc1ccc2nsnc2c1S(=O)(=O)N(Cc1cc2cccc(C)c2[nH]c1=O)CC1CCCO1 (stereo not given)	n	n
Cn1cccc1-c1nc2ccc(NC(=O)c3cccs3)cc2[nH]1	n	n
Cc1cc(NC(=O)c2cc(C3CC3)on2)n(-c2ccccc2)n1	n	n
Cc1cccc(CSc2nnc(-c3ccccn3)n2N)c1	n	52
NC(=O)c1ccc(C(F)(F)F)n(Cc2ccccc2Cl)c1=O	n	x
COC(=O)c1cc(Br)c(=O)n(-c2ccc(F)cc2)c1	n	x
CC1CCc2c(C(=O)Nc3nccs3)csc2C1 (stereo not given)	n	x
C=CCNC1=C(Cl)C(=O)N(c2ccccc2Cl)C1=O	n	n
CCOc1ccc(OCC(=O)Nc2ccc(S(=O)(=O)Nc3cc(C)nc(C)n3)cc2)cc1	n	52
COc1ccc2c(Cl)c(C(=O)NCCCn3ccnc3)sc2c1	n	n
O=C1c2ccccc2C(=O)C1c1ccnc2ccccc12	n	x
CCOc1cc(/C=N/n2cnnc2)ccc1OC(=O)c1cccc([N+](=O)[O-])c1	n	x
CCn1ncc(/C=N/NS(=O)(=O)c2ccc(Cl)cc2)c1C	n	x
Cn1c(CNC(=O)Nc2ccccc2)nnc1SCc1ccccc1	n	n
CCc1ccccc1N(C(=O)CCC(=O)Nc1cc(C)on1)C(C(=O)NC1CCCC1)c1ccco1 (stereo not given)	n	n
CCc1nn(C(C)C(=O)Nc2cccc(C)c2C)c(=O)c2cc3occc3n12 (stereo not given)	n	n
Cc1ccc(CN2CC(C(=O)O)CC2=O)cc1 (stereo not given)	n	x
CC(C)Oc1cc2oc(=O)c3c(c2cc1Cl)CCC3	n	n
CNC(=O)c1cc2cc(OC)ccc2oc1=N	42	n
CC(C)(C)OC(=O)N1CCC2(CC1)Oc1ccc(Cl)cc1C(=O)C21CC(c2ccc(Cl)cc2)=NO1 (stereo not given)	n	x
CCCOC(=O)c1c(N)sc2c1CCC2	n	n
S=P(c1ccc(N2CCOCC2)cc1N1CCOCC1)(N1CCOCC1)N1CCOCC1	x	88
SMILES	RmlC RmlD mix	RT RNaseH block
CCOC(=O)c1c(C)oc2c1c(C(c1cccnc1)N1CCN(C)CC1)c(O)c1ccccc12 (stereo not given)	x	60
COC(=O)c1nn2c(C(F)(F)F)cc(-c3ccc(Br)o3)nc2c1Br	n	64
CC1(c2nnc(-c3ccccc3)o2)CC(c2ccc([N+](=O)[O-])cc2)=NO1 (stereo not given)	n	x
CCOc1ccccc1NC(=O)c1c(NC(=O)CNCc2ccco2)sc2c1CCC2	x	72
CCSc1nnc(NC(=O)c2csc3c2CCC(C)C3)s1 (stereo not given)	n	58
O=C(O)c1cc2c(s1)-c1ccccc1OC2	u	n
Cc1ccc(-n2c(=O)c(C#N)cc3c(=O)n4cccc(C)c4nc32)cc1	n	x
O=C(NCCO)c1ccc2[nH]c3c(c2c1)CCCC3	n	n
CCCCCCn1c(O)c(C=NC2CCCCC2N)c(=O)[nH]c1=O (stereo not given)	n	51
CC(C)C(=O)Nc1cccc2nsnc12	n	n
CCS(=O)(=O)N1CCN(S(=O)(=O)c2ccc(F)cc2)CC1	n	n
CCCC(C(=O)NC1CCCC1)N(C(=O)Cn1nnc(-c2ccc(C)o2)n1)c1ccccc1OC (stereo not given)	n	n
N#CCC(=O)Nc1sc2c(c1C(N)=O)CCCC2	n	n
Cc1cc(C(=O)CSc2nnnn2-c2ccc(Cl)cc2)c(C)n1CC1CCCO1 (stereo not given)	n	63
CC(=O)c1sc(N)c(C(=O)OC(C)C)c1C	n	x
CCn1ncc(Cl)c1C(=O)NC(C)c1ccccc1 (stereo not given)	n	n
O=C(O)C1=CCNCC1	n	x
COc1cc(-c2nc3cnccn3c2Nc2ccccc2)ccc1O	40	n
N#Cc1c(-c2ccco2)cc(-c2cccnc2)nc1N	u	n
CCOc1cccc2cc(-c3nnc(-c4ccccc4)o3)c(=O)oc12	x	n
O=C(NC(=S)Nc1ccc(C(=O)N2CCOCC2)cc1)c1ccc([N+](=O)[O-])cc1	n	x
O=C(OCC1COc2ccccc2O1)c1c(F)cccc1F (stereo not given)	n	n
O=C(COC(=O)C1COc2ccccc2O1)NC(=O)NC1CCCC1 (stereo not given)	n	n
O=C(COC(=O)C1COc2ccccc2O1)NC(=O)Nc1ccc2c(c1)OCCO2 (stereo not given)	n	51
Cc1ccc2nc(-c3ccccc3Cl)cc(C(=O)Nc3cc(C)on3)c2c1	n	n
SMILES	RmlC RmlD mix	RT RNaseH block
CCO/C=C1\C(=O)N(c2ccccc2)C(=O)c2ccccc21	186	n
COc1nc(-c2ccc(Cl)cc2)ccc1-c1noc(-c2ccco2)n1	n	50
O=C1OCC(CO)(CO)N=C1NNc1ccc(Cl)c(Cl)c1	n	x
CCCOc1ccc(N2C(=O)C3ON(c4ccccc4)C(c4ccc(O)c(OC)c4)C3C2=O)cc1 (stereo not given)	x	56
O=C(NCc1ccco1)c1nn2c(C(F)(F)F)cc(-c3cccs3)nc2c1Br	n	x
CC(Nc1n[nH]c(=S)[nH]c1=O)C(=O)OCc1ccccc1 (stereo not given)	n	53
Cc1ccc2c(nc3s/c(=C/c4cccs4)c(=O)n32)c1C	x	80
O=C(NCCNCCO)C1(C(F)(F)F)C/C(=C\CCO)CCCO1 (stereo not given)	n	x
COc1ccc(C(=O)Nc2sc3c(c2C(=O)NCc2ccco2)CCCC3)cc1OC	146	x
CC1=CC(c2ccc(Cl)cc2)n2nc(NS(=O)(=O)c3ccc(C)cc3)nc2N1 (stereo not given)	n	x
COc1ccc2cc3cc(C(=O)NCc4ccccn4)oc3nc2c1	x	n
O=C(c1ccc2c(=O)n(Cc3ccc4c(c3)OCO4)c(=S)[nH]c2c1)N1CCCCC1	n	61
Cc1cc(C)c2nc3s/c(=C/c4ccccc4)c(=O)n3c2c1	n	x
O=C(Nc1ccccc1)C1=C[C@@H](c2ccc(C(F)(F)F)cc2)C[C@@H](OCCCCO)O1	n	x
CCCC(=O)NCCSC	n	n
Cc1ccccc1C(=O)NC(C)c1ccc2c(c1)CCCC2 (stereo not given)	n	x
COc1cccc(C(C)NC(=O)Nc2cccc(C(F)(F)F)c2)c1 (stereo not given)	n	x
C=CCNC(=O)c1onc(CSc2ccccn2)c1C(=O)NCC=C	n	x
Cc1nc2cc(C(=O)N3CCC4(CC3)OCCO4)ccc2n1-c1cccc(F)c1	n	n
CCOC(=O)N1CCC(NC(=O)c2cnn3c(C(F)(F)F)cc(-c4cccc(OC)c4)nc23)CC1	121	n
CC1CCCN(C(=O)CCCn2c(=S)[nH]c3ccccc3c2=O)C1 (stereo not given)	n	x
COc1ccc(N2Cc3ccccc3C2)cc1Cl	n	55
CC1(C)Cc2c(c(N3CCOCC3)nc3sc(-c4ccc(C(=O)O)o4)c(N)c23)CO1	n	n

Screening data from PubChem.
